Results: PubChem BioAssay
Active and inactive are the calls of the source.

How the values were obtained:
[1] = system: PRMT1 (protein arginine N-methyltransferase 1); test: small molecules binding arginine methyltransferase PRMT1 – biochemical, small-molecule microarray, 635 nm fluorescence, primary screen (AID 1088); conditions: higher = more signal;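 also: binding of Prmt1 protein to compounds spotted on small-molecule microarray slides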
[2] = growth effects on S. cerevisiae YJM789 – YJM789 clinical isolate, OD600, 24 h, basal, primary screen (AID 1089); conditions: higher = more signal, called active from +8 up or from −8 down;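 also: growth of clinical yeast isolate S. cerevisiae YJM 789 seeded 1000 cells per well; test concentration not given here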
[3] = S. pombe growth modifiers, basal conditions – strain 972, OD600, 24 h, no modulator, primary screen (AID 1090);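 also: basal condition with compound alone and no growth modifier present; test concentration not given here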; conditions: S. pombe 972 growth, higher = more signal, called active from +8 up or from −8 down
[4] = budding yeast growth modifiers under rapamycin – strain BY4716, OD600, 96 h, primary screen (AID 1091); also: test concentration not given here; conditions: S. cerevisiae BY4716 + rapamycin, higher = more signal, called active from +8 up or from −8 down
[5] = target: Torsin-1A-interacting protein 2 (Homo sapiens) (UniProt Q8NFQ8); test: small molecules binding lysate-expressed LULL1 – cell lysate, human LULL1 lysate, 635/667 nm fluorescence, primary screen (AID 1092); conditions: small-molecule microarray, hLULL1 lysate binding, 635 nm fluorescence; higher = more signal;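 also: probe is lysate of COS7 cells overexpressing human LULL1; score merges per-feature 667 nm fluorescence with signal-to-noise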
[6] = optical density change of DRC41 E. coli – strain DRC41, OD650, 24 h, E. coli filamentation project, primary screen (AID 1093);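 also: MC1000 strain lacking acrAB efflux and sulA so SOS filamentation is blocked; test concentration not given here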; conditions: E. coli DRC41 growth, higher = more signal, called active from +8 up or from −8 down
[7] = probe aLefty2 binding to arrayed compounds – biochemical, biotinylated probe, 635/667 nm fluorescence, primary screen (AID 1094); conditions: small-molecule microarray, higher = more signal;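 also: score merges spot fluorescence near 667 nm with spot signal-to-noise ratio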
[8] = system: Noggin (protein binding on small-molecule microarray); test: small molecules binding Noggin protein – biochemical, 635/667 nm fluorescence, primary screen (AID 1095); conditions: 635 nm fluorescence, higher = more signal;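 also: score merges 667 nm feature fluorescence with signal to noise over triplicate slides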
[9] = target: Neurogenic locus notch homolog protein 3 (Homo sapiens) (UniProt Q9UM47); test: small molecules binding NOTCH3 protein – biochemical, 635/667 nm fluorescence, primary screen (AID 1096); conditions: small-molecule microarray, 635 nm fluorescence, higher = more signal
[10] = probe aEGFR binding to arrayed compounds – biochemical, biotinylated probe, 635/667 nm fluorescence, primary screen (AID 1097); conditions: small-molecule microarray, higher = more signal;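 also: probe is a biotinylated anti-EGFR antibody binding compounds printed on slides; score combines fluorescence near 667 nm and signal to noise of each spot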

Chain of Torsin-1A-interacting protein 2 (Homo sapiens) (Q8NFQ8 whole entry, looked up): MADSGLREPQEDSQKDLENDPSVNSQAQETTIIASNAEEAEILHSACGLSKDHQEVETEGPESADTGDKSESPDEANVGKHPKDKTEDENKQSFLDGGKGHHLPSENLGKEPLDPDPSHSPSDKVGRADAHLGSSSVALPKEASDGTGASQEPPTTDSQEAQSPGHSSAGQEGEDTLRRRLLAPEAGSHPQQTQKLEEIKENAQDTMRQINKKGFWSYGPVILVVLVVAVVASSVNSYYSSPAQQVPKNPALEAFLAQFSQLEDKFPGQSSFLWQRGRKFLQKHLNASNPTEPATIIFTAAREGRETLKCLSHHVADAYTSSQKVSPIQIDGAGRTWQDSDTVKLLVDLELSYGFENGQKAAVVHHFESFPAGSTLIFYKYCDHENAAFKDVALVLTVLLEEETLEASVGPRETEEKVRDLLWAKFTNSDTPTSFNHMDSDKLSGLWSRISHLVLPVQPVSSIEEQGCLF
Chain of Neurogenic locus notch homolog protein 3 (Homo sapiens) (Q9UM47 whole entry, looked up): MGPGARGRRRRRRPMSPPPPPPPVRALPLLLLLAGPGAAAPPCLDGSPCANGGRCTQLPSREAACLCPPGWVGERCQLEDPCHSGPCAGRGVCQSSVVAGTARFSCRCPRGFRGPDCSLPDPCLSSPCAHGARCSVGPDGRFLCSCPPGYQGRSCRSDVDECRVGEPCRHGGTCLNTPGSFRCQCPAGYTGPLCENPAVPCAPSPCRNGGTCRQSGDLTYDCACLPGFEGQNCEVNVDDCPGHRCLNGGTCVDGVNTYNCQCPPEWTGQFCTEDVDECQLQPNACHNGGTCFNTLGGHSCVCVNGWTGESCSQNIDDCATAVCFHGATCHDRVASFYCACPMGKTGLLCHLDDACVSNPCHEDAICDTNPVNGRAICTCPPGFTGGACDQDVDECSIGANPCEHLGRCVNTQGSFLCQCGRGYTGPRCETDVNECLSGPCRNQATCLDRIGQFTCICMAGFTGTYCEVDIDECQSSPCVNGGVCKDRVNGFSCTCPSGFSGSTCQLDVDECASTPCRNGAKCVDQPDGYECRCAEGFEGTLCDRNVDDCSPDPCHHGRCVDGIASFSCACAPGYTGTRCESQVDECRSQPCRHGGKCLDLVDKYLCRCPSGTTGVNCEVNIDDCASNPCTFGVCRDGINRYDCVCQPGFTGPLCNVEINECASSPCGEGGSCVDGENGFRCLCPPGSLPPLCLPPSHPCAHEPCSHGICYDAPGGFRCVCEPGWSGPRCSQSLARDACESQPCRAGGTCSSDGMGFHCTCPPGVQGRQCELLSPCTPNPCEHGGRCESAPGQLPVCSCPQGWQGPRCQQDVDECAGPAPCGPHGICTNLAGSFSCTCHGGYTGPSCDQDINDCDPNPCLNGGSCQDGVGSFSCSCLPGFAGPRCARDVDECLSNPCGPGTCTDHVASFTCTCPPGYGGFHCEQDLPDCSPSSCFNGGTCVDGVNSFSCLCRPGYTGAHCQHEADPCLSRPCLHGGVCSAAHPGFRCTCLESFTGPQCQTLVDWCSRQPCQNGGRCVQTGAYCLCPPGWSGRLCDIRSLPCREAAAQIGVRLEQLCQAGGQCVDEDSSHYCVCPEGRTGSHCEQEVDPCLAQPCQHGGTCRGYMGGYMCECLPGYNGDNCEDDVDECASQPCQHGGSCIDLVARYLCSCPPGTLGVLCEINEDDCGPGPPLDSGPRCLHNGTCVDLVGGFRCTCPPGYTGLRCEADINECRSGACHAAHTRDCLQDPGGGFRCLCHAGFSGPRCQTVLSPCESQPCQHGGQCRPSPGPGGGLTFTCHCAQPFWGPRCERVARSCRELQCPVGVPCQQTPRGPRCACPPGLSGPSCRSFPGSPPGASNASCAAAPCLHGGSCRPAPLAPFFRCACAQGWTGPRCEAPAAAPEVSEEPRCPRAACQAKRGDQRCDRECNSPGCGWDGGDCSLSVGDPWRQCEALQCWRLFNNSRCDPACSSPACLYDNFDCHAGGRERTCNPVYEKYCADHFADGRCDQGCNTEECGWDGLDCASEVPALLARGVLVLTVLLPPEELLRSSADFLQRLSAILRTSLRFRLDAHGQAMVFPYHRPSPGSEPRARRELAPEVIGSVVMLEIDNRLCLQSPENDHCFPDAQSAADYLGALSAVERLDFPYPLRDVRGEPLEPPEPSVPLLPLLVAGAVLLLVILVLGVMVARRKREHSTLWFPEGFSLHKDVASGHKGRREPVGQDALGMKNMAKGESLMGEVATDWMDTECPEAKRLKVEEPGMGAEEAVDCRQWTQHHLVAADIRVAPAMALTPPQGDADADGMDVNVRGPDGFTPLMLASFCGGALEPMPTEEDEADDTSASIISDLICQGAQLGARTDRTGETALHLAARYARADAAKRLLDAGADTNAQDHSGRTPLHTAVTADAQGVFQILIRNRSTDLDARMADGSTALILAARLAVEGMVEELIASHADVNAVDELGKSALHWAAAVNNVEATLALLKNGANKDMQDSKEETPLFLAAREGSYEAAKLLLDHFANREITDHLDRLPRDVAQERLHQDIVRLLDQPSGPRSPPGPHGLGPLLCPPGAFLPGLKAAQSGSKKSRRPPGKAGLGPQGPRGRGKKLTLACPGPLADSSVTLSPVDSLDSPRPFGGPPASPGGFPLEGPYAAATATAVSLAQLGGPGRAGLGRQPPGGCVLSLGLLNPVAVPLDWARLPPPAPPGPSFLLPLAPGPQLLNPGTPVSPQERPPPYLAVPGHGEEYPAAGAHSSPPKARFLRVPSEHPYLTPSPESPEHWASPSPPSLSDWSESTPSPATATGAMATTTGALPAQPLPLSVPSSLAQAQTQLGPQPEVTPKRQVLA

SMILES | composite z-score [1] | z-score [2] | z-score [3] | z-score [4] | composite z-score [5] | z-score [6] | composite z-score [7] | composite z-score [8] | composite z-score [9] | composite z-score [10]
O=C(NN=C1C[C@@H](O)[C@@H](O)[C@@H]2[C@@H]3C(=O)N(c4ccc(F)cc4F)C(=O)[C@@H]3CC[C@@H]12)OCc1ccccc1 | -0.127 | 0.615 (inactive) | 0.664 (inactive) | -0.442 (inactive) | 1.03 | 0.203 (inactive) | -0.11 | -0.0944 | 0.57 | -0.0616
COc1ccc(COC(=O)NN=C2C[C@@H](O)[C@@H](O)[C@@H]3[C@@H]4C(=O)N(c5ccc(F)cc5F)C(=O)[C@@H]4CC[C@@H]23)cc1 | -1.42 | 0.935 (inactive) | -0.423 (inactive) | 0.0088 (inactive) | -0.524 | 0.488 (inactive) | 0.0215 | -0.0901 | 0.14 | -0.117
Cc1cc2c(nc1C)CCCN2CC(C)ON=C1[C@H]2CCn3c(=O)n(-c4ccccc4)c(=O)n3[C@H]2[C@H](O)[C@@H]2O[C@H]12 (stereo not given in full) | 1.51 | -0.706 (inactive) | -0.829 (inactive) | -0.115 (inactive) | 1.42 | -0.414 (inactive) | -0.138 | 0.725 | 1.01 | -0.0141
O=C1C[C@]2(c3ccc([N+](=O)[O-])cc3)C(=O)N(CCN3CCOCC3)c3cc(CO)ccc3[C@H]2N1CC12CC3CC(CC(C3)C1)C2 | -0.286 | -1.31 (inactive) | -0.324 (inactive) | -2.77 (inactive) | 1.81 | 0.679 (inactive) | 0.0023 | -0.323 | 0.111 | -0.156
COCCOC(=O)N1C(=O)[C@@]2(c3ccccc31)[C@H](C(N)=O)[C@H]1C(=O)O[C@H](c3ccccc3)[C@H](c3ccccc3)N1[C@@H]2c1ccccc1OCCO | 1.53 | 0.438 (inactive) | -0.142 (inactive) | 3.11 (inactive) | 1.84 | 1.24 (inactive) | 0.16 | 1.32 | 1.12 | 0.261
O=C1O[C@@H](c2ccccc2)[C@@H](c2ccccc2)N2[C@@H](c3ccc(OCCO)cc3)[C@]3(C(=O)Nc4ccc(C#CCCO)cc43)[C@@H](C(=O)N3CCCCCCC3)[C@H]12 | 1.54 | 1.15 (inactive) | -0.507 (inactive) | 2.23 (inactive) | 3.83 | 0.694 (inactive) | 1.35 | 1.39 | 1.08 | 0.249
CS(=O)(=O)CCOC(=O)C1=CC(CCCO)=CC(c2cccs2)N(Cc2cccc(OC(F)(F)F)c2)C=C1C(=O)OCCS(C)(=O)=O (stereo not given) | 1.57 | -0.522 (inactive) | -2.82 (inactive) | -1.34 (inactive) | 2.17 | -0.0221 (inactive) | 0.0651 | 0.025 | 0.993 | 0.0269
CCN1C(=O)[C@H]2[C@H]3[C@H](O)[C@H](O)CC(=NOCc4ccccc4)[C@H]3CC[C@H]2C1=O | -0.204 | -0.896 (inactive) | -0.337 (inactive) | -0.262 (inactive) | 0.21 | 0.632 (inactive) | -0.386 | 0.863 | 0.469 | -0.0953
COC(=O)CC=C[C@@H](C)[C@@H](C=NO[C@H](C)c1cn([C@@H]2COC[C@H]2O)nn1)OC | 1.35 | 0.212 (inactive) | 0.189 (inactive) | -0.266 (inactive) | 0.965 | 0.135 (inactive) | -0.156 | 0.359 | 0.484 | 0.0009
O=C1[C@H]2[C@H]3[C@H](O)[C@H](O)CC(=NO[C@@H]4O[C@H](CO)[C@@H](O)[C@H](O)[C@H]4O)[C@H]3CC[C@H]2C(=O)N1Cc1ccccc1 | 1.46 | -0.509 (inactive) | -0.468 (inactive) | -0.987 (inactive) | 0.903 | -0.61 (inactive) | -0.0015 | 1.02 | 0.669 | -0.0565
CCOC(=O)NN=C1C[C@@H](O)[C@@H](O)[C@@H]2[C@@H]3C(=O)N(C(C)(C)C)C(=O)[C@@H]3CC[C@@H]12 | -0.172 | -1.04 (inactive) | 0.213 (inactive) | -0.626 (inactive) | -0.786 | 0.572 (inactive) | -0.0569 | 0.261 | -0.861 | 0.0021
COC(=O)C1(C)C=C2C(=C(c3ccccc3)C(=O)C2C)CN1 (stereo not given) | -0.722 | -0.269 (inactive) | 0.14 (inactive) | 0.654 (inactive) | 0.517 | -0.269 (inactive) | 0.498 | -1.44 | -0.904 | 0.0003
C[C@@H]1CCC2C(=O)N(Cc3ccccc3)C[C@@H](O)CN2[C@H]1c1ccc(Br)cc1 (stereo not given in full) | 1.39 | -1.91 (inactive) | -3.75 (inactive) | -0.26 (inactive) | 1.5 | 0.369 (inactive) | -0.23 | 0.542 | 0.158 | -0.115
COCCCNC(=O)[C@]1(CCC(=O)OC(C)(C)C)N=C(c2ccc(OCCCO)cc2)O[C@@H]1c1ccccc1N=[N+]=[N-] | 1.54 | -0.376 (inactive) | -1.22 (inactive) | 0.719 (inactive) | 3.81 | 0.619 (inactive) | 0.0979 | 0.778 | 1.11 | 0.134
[N-]=[N+]=Nc1ccccc1C[C@@]1(C(N)=O)N=C(c2ccc(OCCCO)cc2)O[C@@H]1c1ccccc1 | 0.683 | -0.501 (inactive) | -0.371 (inactive) | -0.481 (inactive) | 2.06 | 0.0722 (inactive) | 0.316 | -0.754 | 0.156 | -0.0455
CC(=O)OC[C@H]1O[C@H](C#CCCCc2ccccc2)C=C[C@@H]1OC(C)=O | 0.351 | 0.458 (inactive) | -19.5 (active) | -0.967 (inactive) | 1.01 | 0.0065 (inactive) | -0.239 | 0.66 | 0.389 | -0.0703
COc1ccc([Si](C)(C)[C@H]2[C@H](CC(=O)N3CCC[C@H]3CO)O[C@@]3(C(=O)N(Cc4cccc(N5C(=O)COc6ccccc65)c4)c4ccccc43)[C@@H]2C)cc1 | 1.41 | -2.58 (inactive) | -0.769 (inactive) | -0.827 (inactive) | 2.25 | 1.43 (inactive) | -0.166 | 1.61 | 1.14 | -0.142
C=CC[C@@H]1C=C[C@H](ON=C(C)CCN2CCc3nc(CC)c(CC)cc3C2)[C@@H](CO)O1 | 1.21 | -1.12 (inactive) | -0.0455 (inactive) | -0.384 (inactive) | 1.07 | 0.544 (inactive) | 0.0522 | 0.981 | 0.717 | -0.0435
C=C(/C(=C/C[C@@H](OC(=O)c1ccncc1)c1ccc(OCCO)cc1)c1cnc2ccccc2c1)C(C)C | 1.55 | -24.8 (active) | -20.4 (active) | -4.32 (inactive) | 0.65 | 1.23 (inactive) | -0.0262 | 1.65 | 1.07 | -0.0949
CCOC(=O)CCN1C(=O)[C@H]2[C@H]3[C@H](O)[C@H](O)CC(=NOC[C@@H](O)COCc4ccco4)[C@H]3CC[C@H]2C1=O | 1.46 | -0.114 (inactive) | -3.86 (inactive) | -0.86 (inactive) | 0.756 | 0.09 (inactive) | -0.188 | 0.474 | 0.921 | 0.0649
CCCNC(=O)OC[C@H]1O[C@H](CCON=CC[C@@H]2C=C[C@H](OC(C)=O)[C@@H](COC(C)=O)O2)C=C[C@@H]1Oc1ccc(OC)cc1 | 1.18 | -0.704 (inactive) | 0.115 (inactive) | 0.023 (inactive) | 0.667 | 0.457 (inactive) | -0.0159 | 0.643 | 0.249 | 0.0486
CC(C)=C1C(=O)C(c2ccccc2)=C2CN3C(=O)N(CCc4ccccc4)C(=O)[C@]3(Cc3ccc(F)cc3)[C@H]21 | 1.11 | -0.129 (inactive) | -0.0353 (inactive) | 0.135 (inactive) | 2.04 | -1.7 (inactive) | 0.253 | -1.25 | -1.3 | 0.119
Cc1cc(C)c(-c2cc([C@H](C)ON=C3[C@H]4CCn5c(=O)n(-c6ccccc6)c(=O)n5[C@H]4[C@H](O)[C@@H]4O[C@H]34)on2)c(C)c1 | 0.432 | 0.566 (inactive) | -1.84 (inactive) | 0.0884 (inactive) | 1.83 | 0.771 (inactive) | -0.133 | 0.627 | 0.766 | -0.0978
COCCOC(=O)N1C(=O)[C@@]2(c3cc(C#CCNC(N)=O)ccc31)[C@H](c1ccccc1OCCO)N1[C@H](c3ccccc3)[C@H](c3ccccc3)OC(=O)[C@H]1[C@@H]2C(=O)N1CCN(c2ncccn2)CC1 | 1.44 | -0.0197 (inactive) | 2.11 (inactive) | 3.85 (inactive) | 2.22 | 0.961 (inactive) | 0.065 | 0.43 | 0.572 | -0.0271
CO[C@@H]1COC(=O)CC=C[C@@H](C)[C@@H]2C=C[C@@H](O)[C@@H](COC(=O)CC=C[C@H]1C)O2 | 1.44 | -1.85 (inactive) | -0.862 (inactive) | -0.562 (inactive) | -0.284 | -0.552 (inactive) | -0.19 | 1.29 | 0.0667 | -0.0112
CC[C@@H](c1ccccc1)n1c(=O)n2n(c1=O)[C@H]1[C@H](O)[C@@H]3O[C@@H]3C(=NOCC(C)C)[C@H]1CC2 | -0.179 | 1.3 (inactive) | -0.0534 (inactive) | 1.37 (inactive) | 0.543 | 0.409 (inactive) | -0.213 | 0.288 | 0.586 | -0.0967
COC(=O)CC=C[C@H](C)[C@@H](OCc1ccccc1Br)C(C)C | 0.204 | -0.0851 (inactive) | -0.552 (inactive) | 0.393 (inactive) | -0.117 | -0.295 (inactive) | -0.228 | 0.168 | -0.0294 | -0.167
C[C@@H]1C=CCC(=O)OC[C@H](C)C(=O)N2CCC[C@H]2C(=O)OC1 | 1.54 | -0.407 (inactive) | 0.334 (inactive) | 0.356 (inactive) | 0.0414 | 0.325 (inactive) | -0.0971 | 1.7 | 0.677 | 0.228
